From paper PMC7862700, “An all-to-all approach to the identification of sequence-specific readers for epigenetic DNA modifications on cytosine”

Legend:
Assay in all cases: DAPPL (digital affinity profiling via proximity ligation, sequencing); 10 mM Tris-HCl pH 7.5, 50 mM NaCl, 1 mM DTT, 4% glycerol, room temperature, 30 min; GST-TFs on glutathione beads, 16-mer random dsDNA library, 0.1% formaldehyde crosslink after washing; high values mean tight binding
FLI1 = target: T1, FLI1 (Homo sapiens, UniProt Q01543 1-452); settings: protein: recombinant; tags: N-terminal GST; dsDNA, one strand shown
T1 sequence: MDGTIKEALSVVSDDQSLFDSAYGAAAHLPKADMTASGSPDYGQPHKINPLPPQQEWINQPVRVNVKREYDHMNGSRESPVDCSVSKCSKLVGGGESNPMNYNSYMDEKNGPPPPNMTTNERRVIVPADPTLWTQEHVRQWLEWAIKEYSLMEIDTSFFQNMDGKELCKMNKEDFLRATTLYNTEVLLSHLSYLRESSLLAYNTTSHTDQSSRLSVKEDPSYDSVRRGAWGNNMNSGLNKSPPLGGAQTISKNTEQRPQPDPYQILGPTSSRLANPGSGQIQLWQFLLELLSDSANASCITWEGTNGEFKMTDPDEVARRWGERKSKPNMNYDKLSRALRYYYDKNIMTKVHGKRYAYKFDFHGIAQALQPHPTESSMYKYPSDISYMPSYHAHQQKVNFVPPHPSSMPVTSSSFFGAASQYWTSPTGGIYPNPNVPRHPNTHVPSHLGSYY
Method in brief: (§1)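 Human transcription factors were made in yeast as GST fusions, captured on glutathione beads and barcoded with DNA. With a tag-only sample included, the pool was incubated with 200 nmole of a random double-stranded 16-mer DNA library in Tris/NaCl/DTT/glycerol buffer at room temperature for 30 min, then crosslinked with 0.1% formaldehyde after washing, ligated by proximity, amplified and sequenced. For binding signal, each hexamer's read frequency for a factor is divided by its frequency for the tag-only sample.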

ELK1 = target: T2, ELK1 (Homo sapiens, UniProt P19419 1-428); settings: protein: recombinant; tags: N-terminal GST; dsDNA, one strand shown
T2 sequence: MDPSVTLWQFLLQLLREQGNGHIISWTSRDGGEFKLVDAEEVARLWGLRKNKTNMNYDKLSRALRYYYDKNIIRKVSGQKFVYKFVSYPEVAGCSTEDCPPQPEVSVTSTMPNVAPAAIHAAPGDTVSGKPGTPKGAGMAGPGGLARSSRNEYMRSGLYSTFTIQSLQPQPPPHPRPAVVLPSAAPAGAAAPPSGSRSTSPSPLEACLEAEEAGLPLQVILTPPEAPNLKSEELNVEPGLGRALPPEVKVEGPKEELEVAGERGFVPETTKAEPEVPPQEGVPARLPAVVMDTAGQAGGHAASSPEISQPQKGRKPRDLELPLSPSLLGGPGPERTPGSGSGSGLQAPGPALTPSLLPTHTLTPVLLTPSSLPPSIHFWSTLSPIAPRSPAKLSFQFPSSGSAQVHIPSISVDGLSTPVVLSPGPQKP
Method in brief: as §1

GABPA = target: T3, GABPA (Homo sapiens, UniProt Q06546 1-454); settings: protein: recombinant; tags: N-terminal GST; dsDNA, one strand shown
T3 sequence: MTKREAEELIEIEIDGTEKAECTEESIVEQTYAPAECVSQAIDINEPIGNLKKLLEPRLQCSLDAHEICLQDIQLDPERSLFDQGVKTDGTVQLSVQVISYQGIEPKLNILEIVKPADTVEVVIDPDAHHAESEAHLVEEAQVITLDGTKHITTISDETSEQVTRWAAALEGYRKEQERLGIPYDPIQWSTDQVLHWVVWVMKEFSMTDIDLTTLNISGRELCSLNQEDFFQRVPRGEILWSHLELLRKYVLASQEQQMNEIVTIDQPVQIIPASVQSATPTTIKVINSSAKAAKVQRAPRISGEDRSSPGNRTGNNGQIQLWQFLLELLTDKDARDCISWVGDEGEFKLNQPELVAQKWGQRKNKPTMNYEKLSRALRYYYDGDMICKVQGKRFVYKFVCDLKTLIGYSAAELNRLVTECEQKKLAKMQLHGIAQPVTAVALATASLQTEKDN
Method in brief: as §1

ERG = target: T4, ERG (Homo sapiens, UniProt P11308 1-479); settings: protein: recombinant; tags: N-terminal GST; dsDNA, one strand shown
T4 sequence: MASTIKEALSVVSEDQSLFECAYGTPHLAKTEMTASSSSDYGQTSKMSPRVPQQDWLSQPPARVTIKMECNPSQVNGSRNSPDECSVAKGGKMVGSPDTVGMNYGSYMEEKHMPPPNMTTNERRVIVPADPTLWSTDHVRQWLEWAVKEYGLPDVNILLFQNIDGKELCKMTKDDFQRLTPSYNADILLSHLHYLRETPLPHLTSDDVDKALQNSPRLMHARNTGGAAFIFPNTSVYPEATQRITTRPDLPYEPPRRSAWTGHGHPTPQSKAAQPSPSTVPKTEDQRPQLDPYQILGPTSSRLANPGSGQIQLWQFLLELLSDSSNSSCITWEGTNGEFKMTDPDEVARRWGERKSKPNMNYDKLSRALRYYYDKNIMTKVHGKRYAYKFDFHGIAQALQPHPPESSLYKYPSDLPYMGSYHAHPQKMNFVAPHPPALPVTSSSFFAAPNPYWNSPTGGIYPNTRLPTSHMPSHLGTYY
Method in brief: as §1

ELF1 = ELF1 (Homo sapiens, UniProt P32519 1-619); settings: protein: recombinant; tags: N-terminal GST; dsDNA, one strand shown
Chain of ELF1 (P32519 whole entry): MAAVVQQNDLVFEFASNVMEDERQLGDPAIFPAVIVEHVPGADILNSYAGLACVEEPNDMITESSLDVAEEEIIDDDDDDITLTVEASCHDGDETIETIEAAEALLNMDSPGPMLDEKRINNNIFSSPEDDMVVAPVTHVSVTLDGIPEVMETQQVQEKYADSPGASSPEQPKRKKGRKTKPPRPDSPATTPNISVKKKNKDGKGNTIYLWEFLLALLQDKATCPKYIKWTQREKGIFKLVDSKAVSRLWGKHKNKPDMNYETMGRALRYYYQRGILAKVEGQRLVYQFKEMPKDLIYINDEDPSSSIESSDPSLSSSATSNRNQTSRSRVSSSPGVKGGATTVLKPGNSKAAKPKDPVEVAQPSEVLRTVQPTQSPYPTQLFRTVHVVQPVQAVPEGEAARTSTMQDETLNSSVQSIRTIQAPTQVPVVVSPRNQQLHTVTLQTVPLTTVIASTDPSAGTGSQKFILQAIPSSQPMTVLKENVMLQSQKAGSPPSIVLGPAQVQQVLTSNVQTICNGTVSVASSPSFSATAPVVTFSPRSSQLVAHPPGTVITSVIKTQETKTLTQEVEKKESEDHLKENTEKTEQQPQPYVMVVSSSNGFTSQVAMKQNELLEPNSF
Method in brief: as §1

EHF = target: T5, EHF (Homo sapiens, UniProt Q9NZC4 1-300); settings: protein: recombinant; tags: N-terminal GST; dsDNA, one strand shown
T5 sequence: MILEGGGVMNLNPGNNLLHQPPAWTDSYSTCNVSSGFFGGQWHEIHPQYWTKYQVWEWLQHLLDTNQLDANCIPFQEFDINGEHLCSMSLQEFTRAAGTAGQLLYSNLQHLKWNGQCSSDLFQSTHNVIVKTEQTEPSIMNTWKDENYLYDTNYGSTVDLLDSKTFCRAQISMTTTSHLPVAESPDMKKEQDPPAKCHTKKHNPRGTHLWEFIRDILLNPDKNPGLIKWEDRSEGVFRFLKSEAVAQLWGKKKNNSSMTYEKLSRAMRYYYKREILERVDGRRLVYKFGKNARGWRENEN
Method in brief: as §1

SPI1 = SPI1 (Homo sapiens, UniProt P17947 1-270); settings: protein: recombinant; tags: N-terminal GST; dsDNA, one strand shown
Method in brief: as §1

SPIB = SPIB (Homo sapiens, UniProt Q01892 1-262); settings: protein: recombinant; tags: N-terminal GST; dsDNA, one strand shown
Chain of SPIB (Q01892 whole entry): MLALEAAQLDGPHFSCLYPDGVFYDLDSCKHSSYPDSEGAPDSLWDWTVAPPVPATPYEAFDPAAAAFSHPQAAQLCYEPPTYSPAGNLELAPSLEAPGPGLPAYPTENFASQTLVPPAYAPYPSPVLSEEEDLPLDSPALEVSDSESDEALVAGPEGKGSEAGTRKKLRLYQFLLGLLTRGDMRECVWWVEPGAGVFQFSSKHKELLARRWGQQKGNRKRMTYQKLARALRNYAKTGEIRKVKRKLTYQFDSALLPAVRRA
Method in brief: as §1

ELK3 = target: T6, ELK3 (Homo sapiens, UniProt P41970 1-407); settings: protein: recombinant; tags: N-terminal GST; dsDNA, one strand shown
T6 sequence: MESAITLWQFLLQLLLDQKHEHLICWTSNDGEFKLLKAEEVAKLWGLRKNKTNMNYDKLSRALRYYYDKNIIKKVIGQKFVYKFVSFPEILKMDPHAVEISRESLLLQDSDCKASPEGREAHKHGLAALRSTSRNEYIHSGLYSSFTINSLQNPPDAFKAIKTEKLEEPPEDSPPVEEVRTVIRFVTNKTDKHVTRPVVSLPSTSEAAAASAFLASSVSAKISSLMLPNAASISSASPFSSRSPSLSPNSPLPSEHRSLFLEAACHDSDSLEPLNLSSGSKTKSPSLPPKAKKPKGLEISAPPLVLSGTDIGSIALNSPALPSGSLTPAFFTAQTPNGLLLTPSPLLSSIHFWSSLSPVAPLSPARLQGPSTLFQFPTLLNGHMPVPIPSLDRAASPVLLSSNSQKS
Method in brief: as §1

FEV = target: T7, FEV (Homo sapiens, UniProt Q99581 1-238); settings: protein: recombinant; tags: N-terminal GST; dsDNA, one strand shown
T7 sequence: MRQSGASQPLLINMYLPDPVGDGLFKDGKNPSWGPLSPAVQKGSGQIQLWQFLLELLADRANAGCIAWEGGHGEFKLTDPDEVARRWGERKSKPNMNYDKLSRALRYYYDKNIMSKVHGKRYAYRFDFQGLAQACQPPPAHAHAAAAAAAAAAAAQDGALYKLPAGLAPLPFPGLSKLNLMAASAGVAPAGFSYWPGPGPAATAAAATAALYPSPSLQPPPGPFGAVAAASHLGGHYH
Method in brief: as §1

ETV5 = ETV5 (Homo sapiens, UniProt P41161 1-510); settings: protein: recombinant; tags: N-terminal GST; dsDNA, one strand shown
Chain of ETV5 (P41161 whole entry): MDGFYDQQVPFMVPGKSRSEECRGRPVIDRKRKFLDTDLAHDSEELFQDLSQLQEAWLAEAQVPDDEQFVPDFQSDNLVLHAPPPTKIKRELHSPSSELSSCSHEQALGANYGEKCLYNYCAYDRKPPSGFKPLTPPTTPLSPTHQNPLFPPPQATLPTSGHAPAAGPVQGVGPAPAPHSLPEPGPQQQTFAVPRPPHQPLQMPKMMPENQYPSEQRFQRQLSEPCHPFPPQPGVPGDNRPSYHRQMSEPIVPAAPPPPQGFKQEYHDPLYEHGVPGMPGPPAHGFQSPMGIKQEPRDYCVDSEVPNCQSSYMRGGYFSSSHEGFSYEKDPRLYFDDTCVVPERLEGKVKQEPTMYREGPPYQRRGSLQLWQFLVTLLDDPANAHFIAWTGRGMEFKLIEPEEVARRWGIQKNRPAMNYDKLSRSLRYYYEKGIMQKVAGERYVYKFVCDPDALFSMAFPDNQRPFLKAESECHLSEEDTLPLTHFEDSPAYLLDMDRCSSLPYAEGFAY
Method in brief: as §1

HSF1 = HSF1 (Homo sapiens, UniProt Q00613 1-529); settings: protein: recombinant; tags: N-terminal GST; chain copies: 3; dsDNA, one strand shown
Chain of HSF1 (Q00613 whole entry): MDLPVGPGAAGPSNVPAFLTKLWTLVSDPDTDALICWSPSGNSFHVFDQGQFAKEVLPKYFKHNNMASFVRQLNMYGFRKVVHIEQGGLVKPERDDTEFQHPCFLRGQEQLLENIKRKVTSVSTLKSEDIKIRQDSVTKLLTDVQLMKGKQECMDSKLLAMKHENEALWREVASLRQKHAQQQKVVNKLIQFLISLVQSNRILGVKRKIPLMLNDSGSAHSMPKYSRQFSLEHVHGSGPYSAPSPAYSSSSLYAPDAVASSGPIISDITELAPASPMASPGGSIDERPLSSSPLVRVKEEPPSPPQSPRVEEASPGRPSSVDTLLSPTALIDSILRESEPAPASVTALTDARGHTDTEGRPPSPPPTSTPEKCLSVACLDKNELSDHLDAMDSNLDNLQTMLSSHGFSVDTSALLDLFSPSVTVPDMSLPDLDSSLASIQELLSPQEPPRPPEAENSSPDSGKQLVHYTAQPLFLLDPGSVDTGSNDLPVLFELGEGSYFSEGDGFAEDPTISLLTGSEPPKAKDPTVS
Method in brief: as §1

SPIC = target: T8, SPIC (Homo sapiens, UniProt Q8N5J4 1-248); settings: protein: recombinant; tags: N-terminal GST; dsDNA, one strand shown
T8 sequence: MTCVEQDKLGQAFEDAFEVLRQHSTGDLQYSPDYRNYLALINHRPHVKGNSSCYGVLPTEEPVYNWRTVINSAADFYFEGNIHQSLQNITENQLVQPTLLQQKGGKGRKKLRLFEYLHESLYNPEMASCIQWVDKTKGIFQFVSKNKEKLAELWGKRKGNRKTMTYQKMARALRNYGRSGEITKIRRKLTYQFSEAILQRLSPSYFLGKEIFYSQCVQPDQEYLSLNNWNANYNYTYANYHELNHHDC
Method in brief: as §1

ELF4 = ELF4 (Homo sapiens, UniProt Q99607 1-663); settings: protein: recombinant; tags: N-terminal GST; dsDNA, one strand shown
Chain of ELF4 (Q99607 whole entry): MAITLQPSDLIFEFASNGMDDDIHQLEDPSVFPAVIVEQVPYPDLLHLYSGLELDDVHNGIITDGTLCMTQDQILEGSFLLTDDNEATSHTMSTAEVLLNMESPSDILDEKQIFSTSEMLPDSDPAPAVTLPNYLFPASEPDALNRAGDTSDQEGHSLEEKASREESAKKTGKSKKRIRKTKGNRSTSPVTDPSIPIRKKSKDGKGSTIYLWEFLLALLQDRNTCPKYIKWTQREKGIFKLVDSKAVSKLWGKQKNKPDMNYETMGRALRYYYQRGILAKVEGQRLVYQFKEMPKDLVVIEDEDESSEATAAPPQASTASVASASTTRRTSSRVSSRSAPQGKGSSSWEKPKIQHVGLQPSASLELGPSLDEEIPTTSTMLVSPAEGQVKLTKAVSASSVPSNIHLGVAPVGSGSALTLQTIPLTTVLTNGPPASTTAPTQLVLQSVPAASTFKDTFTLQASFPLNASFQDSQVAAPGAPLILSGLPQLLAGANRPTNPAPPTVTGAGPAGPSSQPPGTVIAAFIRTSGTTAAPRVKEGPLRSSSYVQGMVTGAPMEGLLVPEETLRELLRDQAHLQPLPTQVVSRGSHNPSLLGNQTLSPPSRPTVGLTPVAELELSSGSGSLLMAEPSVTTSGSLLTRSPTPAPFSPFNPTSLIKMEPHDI
Method in brief: as §1

ELK4 = target: T9, ELK4 (Homo sapiens, UniProt P28324-2 1-405); settings: protein: recombinant; tags: N-terminal GST; dsDNA, one strand shown
T9 sequence: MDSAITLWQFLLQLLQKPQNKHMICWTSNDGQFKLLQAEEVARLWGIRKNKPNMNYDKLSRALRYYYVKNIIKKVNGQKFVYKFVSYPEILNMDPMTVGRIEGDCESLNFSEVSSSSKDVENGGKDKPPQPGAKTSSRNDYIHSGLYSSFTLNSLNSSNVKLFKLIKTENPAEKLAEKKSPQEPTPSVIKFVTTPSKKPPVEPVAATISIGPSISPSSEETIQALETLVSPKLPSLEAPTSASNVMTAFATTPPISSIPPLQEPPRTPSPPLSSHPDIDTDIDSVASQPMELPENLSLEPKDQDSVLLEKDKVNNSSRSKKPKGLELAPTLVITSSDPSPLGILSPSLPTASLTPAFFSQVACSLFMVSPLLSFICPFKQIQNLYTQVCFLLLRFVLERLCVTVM
Method in brief: as §1

ETV2 = target: T10, ETV2 (Homo sapiens, UniProt O00321 1-342); settings: protein: recombinant; tags: N-terminal GST; dsDNA, one strand shown
T10 sequence: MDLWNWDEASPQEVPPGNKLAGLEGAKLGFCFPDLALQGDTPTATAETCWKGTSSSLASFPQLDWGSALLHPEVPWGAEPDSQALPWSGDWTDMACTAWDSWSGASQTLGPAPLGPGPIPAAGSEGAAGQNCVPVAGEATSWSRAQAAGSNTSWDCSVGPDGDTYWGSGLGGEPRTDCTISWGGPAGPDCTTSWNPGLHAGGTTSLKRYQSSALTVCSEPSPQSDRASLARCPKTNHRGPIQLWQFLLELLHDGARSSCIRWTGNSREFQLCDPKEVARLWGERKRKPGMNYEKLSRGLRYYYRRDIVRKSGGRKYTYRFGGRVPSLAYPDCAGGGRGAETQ
Method in brief: as §1

ELF3 = target: T11, ELF3 (Homo sapiens, UniProt P78545 1-371); settings: protein: recombinant; tags: N-terminal GST; dsDNA, one strand shown
T11 sequence: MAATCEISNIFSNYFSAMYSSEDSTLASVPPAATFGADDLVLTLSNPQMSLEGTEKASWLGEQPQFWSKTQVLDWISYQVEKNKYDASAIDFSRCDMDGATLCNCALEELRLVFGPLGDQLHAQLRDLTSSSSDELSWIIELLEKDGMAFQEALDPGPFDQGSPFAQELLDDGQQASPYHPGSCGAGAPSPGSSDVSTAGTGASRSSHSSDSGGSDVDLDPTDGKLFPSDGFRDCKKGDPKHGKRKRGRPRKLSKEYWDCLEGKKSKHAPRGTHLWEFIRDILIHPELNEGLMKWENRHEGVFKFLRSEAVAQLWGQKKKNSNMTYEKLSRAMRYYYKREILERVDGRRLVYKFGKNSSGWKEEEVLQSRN
Method in brief: as §1

CRX = CRX (Homo sapiens, UniProt O43186 1-299); settings: protein: recombinant; tags: N-terminal GST; dsDNA, one strand shown
Chain of CRX (O43186 whole entry): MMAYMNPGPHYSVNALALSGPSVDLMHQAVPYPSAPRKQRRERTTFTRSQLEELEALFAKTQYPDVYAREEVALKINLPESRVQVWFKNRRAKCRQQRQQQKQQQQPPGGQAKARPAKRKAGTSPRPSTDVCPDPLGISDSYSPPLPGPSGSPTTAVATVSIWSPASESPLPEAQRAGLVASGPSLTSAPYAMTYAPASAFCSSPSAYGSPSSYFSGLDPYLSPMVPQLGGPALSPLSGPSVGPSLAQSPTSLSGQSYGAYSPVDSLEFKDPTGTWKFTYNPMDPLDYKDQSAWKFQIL
Method in brief: as §1

ETV1 = ETV1 (Homo sapiens, UniProt P50549 1-477); settings: protein: recombinant; tags: N-terminal GST; dsDNA, one strand shown
Chain of ETV1 (P50549 whole entry): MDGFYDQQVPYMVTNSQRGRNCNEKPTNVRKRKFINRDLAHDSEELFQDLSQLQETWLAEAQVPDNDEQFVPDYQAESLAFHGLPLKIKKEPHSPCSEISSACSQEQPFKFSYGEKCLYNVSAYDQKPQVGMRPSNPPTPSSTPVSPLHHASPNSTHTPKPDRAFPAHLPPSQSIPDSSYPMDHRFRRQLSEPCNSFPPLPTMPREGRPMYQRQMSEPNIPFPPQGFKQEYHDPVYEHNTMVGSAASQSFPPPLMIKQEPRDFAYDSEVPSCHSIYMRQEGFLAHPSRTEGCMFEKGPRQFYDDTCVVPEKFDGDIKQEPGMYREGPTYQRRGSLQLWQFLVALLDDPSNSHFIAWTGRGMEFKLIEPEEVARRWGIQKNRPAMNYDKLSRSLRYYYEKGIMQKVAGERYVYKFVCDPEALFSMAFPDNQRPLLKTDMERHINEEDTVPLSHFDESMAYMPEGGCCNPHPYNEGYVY
Method in brief: as §1

CTGATC
binding signal (FLI1): 1.16 fold enrichment (6-mer frequency, TF over GST control) | binding signal (ELK1): 1.54 fold enrichment (6-mer frequency, TF over GST control) | binding signal (GABPA): 1.4 fold enrichment (6-mer frequency, TF over GST control) | binding signal (ERG): 1.42 fold enrichment (6-mer frequency, TF over GST control) | binding signal (ELF1): 1.4 fold enrichment (6-mer frequency, TF over GST control) | binding signal (EHF): 1.39 fold enrichment (6-mer frequency, TF over GST control) | binding signal (SPI1): 1.27 fold enrichment (6-mer frequency, TF over GST control) | binding signal (SPIB): 1.4 fold enrichment (6-mer frequency, TF over GST control) | binding signal (ELK3): 1.4 fold enrichment (6-mer frequency, TF over GST control) | binding signal (FEV): 1.31 fold enrichment (6-mer frequency, TF over GST control) | binding signal (ETV5): 1.29 fold enrichment (6-mer frequency, TF over GST control) | binding signal (HSF1): 1.53 fold enrichment (6-mer frequency, TF over GST control) | binding signal (SPIC): 1.57 fold enrichment (6-mer frequency, TF over GST control) | binding signal (ELF4): 1.41 fold enrichment (6-mer frequency, TF over GST control) | binding signal (ELK4): 1.39 fold enrichment (6-mer frequency, TF over GST control) | binding signal (ETV2): 1.13 fold enrichment (6-mer frequency, TF over GST control) | binding signal (ELF3): 1.25 fold enrichment (6-mer frequency, TF over GST control) | binding signal (CRX): 1.95 fold enrichment (6-mer frequency, TF over GST control) | binding signal (ETV1): 1.43 fold enrichment (6-mer frequency, TF over GST control)
